# Results reported in PubChem BioAssay AID2685 (National Center for Advancing Translational Sciences (NCATS), 2010).
# Out of some 320,000 compounds screened, about 2,100 (0.66%) were called active. Roughly 53% stayed inconclusive and do not appear here. Calls follow the shape of the dose curve; as a rule, active = well fitted inhibition curve with a large enough effect in the signal ratio, with a control signal flat (not every such curve was filed as active); inconclusive = small, poorly fitted or top-dose-only effect, or effect the other way, or a change in a side signal; inactive = flat fitted curve, though single readings scatter; the % refers to the signal ratio. The full list was thinned out, with actives kept by preference.
# Assay: qHTS Assay for Lipid Storage Modulators in Drosophila S3 Cells;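 as to cell number change: cells counted by Cell Tracker Red CMTPX staining in the red channel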; as to lipid storage change, negative = inhibition: % is scaled to controls: 0 for no effect and ±100 for the full control effect
# Conditions: BODIPY lipid droplet fluorescence, 18-24 h, cells fed with added oleic acid; cell number change: measured here: cell count max response; series mostly up to 46.1 µM
# Method in brief: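 Drosophila S3 cells loaded with oleic acid (400 uM, as added) and compounds at several concentrations; lipid droplets imaged by 488-nm laser-scanning cytometry, 500–530 nm intensity and object ratio to cell channel. Percent activity normalized to 20 uM Triacsin C.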
# Potency is read from the fitted curve at half-maximal effect.
Structure (SMILES),Potency,cell number change,"lipid storage change, negative = inhibition"
CC(C)Oc1ccc(C(=O)N2CCN(C(=O)c3ccco3)CC2)cc1,inactive,19.8%,
CC(=O)c1c(C)[nH]c(C(=O)OCCCCN2C(=O)c3ccccc3C2=O)c1C,0.58 µM (active),-18.3%,
Clc1ccc(CSc2ccc(-c3ccco3)nn2)cc1,inactive,,
CCCC(=O)NC(=S)Nc1ccc(C(C)=O)cc1,inactive,-4.91%,
COc1ccc(C(=O)NCc2oc(-c3ccccc3)cc2C(=O)O)cc1,inactive,-4.88%,
Nc1nnc(SCc2ccccc2F)s1,inactive,16.1%,
Cc1ccc(C(CNC(=O)Nc2cccc(C)c2)N2CCN(C)CC2)cc1 (stereo not drawn),inactive,-5.52%,
COc1cc(/C=C2\SC(=S)N(CC(=O)O)C2=O)ccc1OS(=O)(=O)c1ccc(C)cc1,inactive,-2.94%,
CC(=O)c1ccc(NC(=O)Cn2cnc(S(=O)(=O)N3CCOCC3)c2)cc1,inactive,-2.31%,
O=[N+]([O-])/C=C/c1cn(Cc2ccccc2)c2ccccc12,10.3 µM (active),,
COc1ccc(NS(=O)(=O)c2ccc(C)c(C(=O)N(C)Cc3ccc(OC)cc3OC)c2)cc1,,,-11.3% [at 0.0737 µM] (inactive)
CN1/C(=C\C(=O)Nc2ccc(F)cc2)C(C)(C)c2ccccc21,inactive,-24.5%,
O=C(Nc1nc2ccccc2[nH]1)c1ccc(OC(F)F)cc1,inactive,-15.1%,
CCN1CCc2nc(NC(=O)c3ccc(S(=O)(=O)N(C)C)cc3)sc2C1,inactive,,
Cc1ccc(C(=O)Nc2ccc(N3CCN(C)CC3)cc2)cc1C,inactive,4.5%,
C/C(=C\C=C(C#N)C#N)c1cc(C#N)c(N)o1,16.4 µM (active),-22.3%,
COc1ccc(Cn2c(CCC(=O)N3CCN(c4ccccn4)CC3)nc3ncccc3c2=O)cc1,inactive,-8.69%,
Cc1cc(C)nc(SCC(=O)Nn2cnnc2)n1,inactive,-0.845%,
Cc1ccccc1NC(=O)CN(C)S(=O)(=O)c1ccc2c(c1)n(C)c(=O)c(=O)n2C,18.4 µM (active),13.4%,
Cc1cccc(N2CCN(C(=O)CC(NC(=O)c3ccccc3Cl)c3ccccc3)CC2)c1C (stereo not drawn),10.3 µM (active),-1.65%,
O=C(COc1ccccc1)Nc1nc(-c2ccc(S(=O)(=O)N3CCOCC3)cc2)cs1,inactive,-17.5%,
Cc1ccc(Cn2nnc3c(=O)[nH]c(C4CCN(S(=O)(=O)c5ccc(F)cc5)CC4)nc32)cc1,inactive,8.95%,
Cc1cccc(N2CCN(C(=O)COc3ccc4c(c3)CCC4)CC2C)c1 (stereo not drawn),2.06 µM (active),-2.19%,
Cc1ccc2[nH]c(=O)c(CN(CC3CCCO3)C(=S)Nc3ccccc3)cc2c1 (stereo not drawn),inactive,-9.29%,
CCC(=O)Nc1ccc(NC(=O)c2ccco2)c(OC)c1,inactive,16%,
NS(=O)(=O)c1ccc(NC(=S)NC(=O)c2cccs2)cc1,inactive,-5.36%,
